The text below walks through data of PMC5540273 (PLoS ONE, 2017).

SMILES strings stand for the structures.
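Note: KINOMEscan kinase panel screen.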

The subject of the experiment is ERN1. As to conditions: concentration: 1 μM, replicates: in singlicate; n = 1.
`O=C(NCCNc1ccnc(Nc2ccc(F)cc2)n1)c1cc2ccccc2s1` [GSK1379874]: the “%Inh” value is 54%. Take `Cc1nnc(-c2ccc3occ(-c4ccc(C(C)O)cc4)c3c2)o1` (centres unmarked): the “%Inh” value turned out to be 0%. Consider `NS(=O)(=O)CCc1cccc(Nc2nccc(-c3c(-c4cccc(NC(=O)c5c(F)cccc5F)c4)nn4ccccc34)n2)c1` [GSK336735], for which the “%Inh” value is listed as 21%. With `NS(=O)(=O)c1cccc(-c2ccc3nccc(-c4cccc(S(N)(=O)=O)c4)c3c2)c1` [GW867253] the figure was 39%; with `Cc1nnc(-c2ccc(C)c(-c3ccc(C(=O)Nc4ccc(NS(C)(=O)=O)cc4)cc3)c2)o1` [GW702865], 0%; with `Cl.Nc1ncnc2occ(-c3ccc(NC(=O)Nc4cc(C(F)(F)F)ccc4F)cc3)c12` [SB-707548], 25%. For `O=C(NCCCN1CCOCC1)c1cccc(Nc2nccc(Nc3ccc(Oc4ccccc4)cc3)n2)c1` [GW663929], the “%Inh” value came out at 21%. Take `O=C(c1ccc(-c2cc(-c3c[nH]nc3-c3ccccn3)ccn2)cc1)N1CCOCC1` [GW812171]: the “%Inh” value was found to be 54%. On to `CN1c2ccc(NCc3ccc(F)cc3)cc2-c2c(cnn2C)S1(=O)=O`, for which the “%Inh” value stood at 0%. Take `Cc1nnc(-c2ccc3ncc(-c4ccc(S(C)=O)cc4)n3c2)o1` (centres unmarked): the “%Inh” value is listed as 10%.

Consider `COc1cc2ncn(-c3cc(OCc4sccc4Cl)c(C(N)=O)s3)c2cc1OC` [GSK448459], for which the “%Inh” value amounted to 0%. Turning to `[2H]C([2H])(c1cccc(C(F)(F)F)c1C)n1ccn2c(=O)nc(N3CCOCC3)cc12` [GSK2336394], the “%Inh” value was 0%. With `Cl.Oc1cccc(Nc2ccnc3cc(-c4ccncc4)ccc23)c1` [GW494601], the “%Inh” value is listed as 21%.

In the case of `CCc1nc(-c2cccc(C)c2)c(-c2ccnc(NCc3ccccc3)c2)s1`, the “%Inh” value came to 16%. With `CN(C(=O)c1ccc(-c2cc(-c3c[nH]nc3-c3ccccn3)ccn2)cc1)C1CCOCC1` [GW810083], the “%Inh” value is reported as 2%. Regarding `O=C(NOCC1CC1)c1ccc(F)c(F)c1Nc1ccc(I)cc1Cl`, the “%Inh” value is recorded as 0%.

Regarding `N#Cc1ccc(-c2cc(-c3c[nH]nc3-c3ccccn3)ccn2)cc1` [GW693028], the “%Inh” value is on record as 0%. Regarding `CN1c2ccc(CNc3ccc(F)cc3)cc2-c2c(cnn2C)S1(=O)=O`, the “%Inh” value was 0%. Turning to `O=c1cc(N2CCOCC2)nc2n(Cc3cccc(C(F)(F)F)c3)ccn12` [GSK2297543], the “%Inh” value was determined as 6%. On to `O=C(NCCNc1ccnc(Nc2ccc(F)cc2)n1)Nc1ccccc1F` [GSK1379880], for which the “%Inh” value is recorded as 11%. The figure for `COc1cc2c(cc1OC[C@@H](O)CO)ncc1c3ccc(C#N)cc3[nH]c21` is 0%; for `CCCCCc1nc2c(N)ncnc2n1CCCCC` [SKF-97255] it is 13%. Consider `O=C(Nc1cccc(-c2nn3ncccc3c2-c2ccnc(Nc3cccc(C(F)(F)F)c3)n2)c1)c1c(F)cccc1F` [GSK299495], for which the “%Inh” value was 15%. The figure for `O=c1cc(N2CCOCC2)nc2n(Cc3cccc4ccccc34)ccn12` [GSK2333389] is 10%; for `Cc1c(Cn2c(C)nn3c(=O)cc(N4CCOC(C)C4)nc23)cccc1C(F)(F)F` (centres unmarked) [GSK2344444] it is 24%.

Regarding `O=C1NC(=O)C(N2CCc3ccccc32)=C1c1cccc(Cl)c1` [SB-408010], the “%Inh” value amounted to 27%. With `N#Cc1c(N2CCOCC2)sc(-c2ccn[nH]2)c1-c1ccc(Cl)cc1`, the “%Inh” value is listed as 4%. As to `Cn1cc(-c2ccc3c(c2)CCN3C(=O)Cc2ccccc2Cl)c2c(N)ncnc21` [GSK2608885], the “%Inh” value came out at 37%. As to `COc1cc(Nc2nccc(N3CCC(NC(=O)c4cccc(NC(C)=O)c4)C3)n2)cc(OC)c1OC` (centres unmarked) [GSK1379754], the “%Inh” value is reported as 22%. With `COc1ccc(S(=O)(=O)NC2CCN(c3cc(C)nc(Nc4cccc(C#N)c4)n3)CC2)cc1.O=C(O)C(F)(F)F` [GSK1653539] the figure was 4%; with `COc1cc2c(cc1OCCN1CCN(C)CC1)ncc1c3ccc(C#N)cc3[nH]c21`, 0%; with `O=C(Nc1n[nH]c2cc(-c3cccc(F)c3)ccc12)C1CC1` [SB-735464], 12%. `Cc1cccc(-c2nc(Nc3ccc4ncsc4c3)c3ccccc3n2)n1` [GW867588]: the “%Inh” value was 38%. Turning to `Nc1nccc(-c2c(-c3ccc(F)cc3)ncn2C2CCN(CC(F)(F)F)CC2)n1` [SB-236560], the “%Inh” value was 0%. With `COc1ccc(Nc2nccc(N3CCC(NC(=O)Nc4cccc(C(C)=O)c4)C3)n2)cc1` (centres unmarked) [GSK1379731], the “%Inh” value stood at 0%.
